A short description of this assay: viability loss with induced miR-34 in A549 – imaging, A549 dox-inducible miR-34, nuclei and caspase counts, primary screen (AID 1347080). Also: test concentration not given here. The settings on record: A549 miR-34 inducible, Hoechst nuclei count, 48 h; measured here: total cells without miR-34 induction.
`CCCCC/C=C\C/C=C\C/C=C\C/C=C\CCCC(=O)NCc1ccoc1` displayed a cell count of 5790.
The molecule `CCCCCCCCCCCCCCCCSP(=O)([O-])OCC[N+](C)(C)C` came in with a cell count of 5450.
With `CCCCCCCC/C=C\CCCCCCCC(=O)N[C@H](C)CO` the figure was 5540; with `CCCCCCC(=O)O[C@H]1CC[C@H]2[C@@H]3C=CC4=CC(=O)CC[C@]4(C)[C@H]3CC[C@]12C`, 5970; with `CCCCC/C=C\C/C=C\C/C=C\C/C=C\CCCC(=O)NCCCl`, 6270.
In turn, `CC(C)[C@]1(O)[C@@H](OC(=O)c2ccc[nH]2)[C@@]2(O)[C@@]3(C)C[C@]4(O)O[C@@]5([C@H](O)[C@@H](C)CC[C@]35O)[C@@]2(O)C41C` returned a cell count of 5960.
As for `c1cc2ccc(N3CCNCC3)cc2cn1`, the figure is 5610; as for `O=C(CCC/C=C\C[C@@H]1[C@@H](/C=C/[C@@H](O)COc2cccc(C(F)(F)F)c2)[C@H](O)C[C@@H]1O)NC(CO)CO`, 5370.
As to `CCN1C[C@@]2(COC)C3[C@@H](OC)[C@H]4[C@H]1C3([C@@H]1C[C@@]3(O)[C@H](OC(=O)c5ccccc5)[C@@H]1[C@]4(OC(C)=O)[C@@H](O)[C@@H]3OC)[C@H](OC)C[C@H]2O`, the cell count worked out at 5800.
As for `CCCCC/C=C\C/C=C\C/C=C\C/C=C\CCCC(=O)NC[C@H](C)O`, the figure is 6110.
Regarding `C=C(C)[C@@H]1CCC(C)=C[C@H]1c1c(O)cc(O)cc1CCCCC`, the cell count was determined as 5500.
As for `COc1ccc(/C=C/C(=O)CC(=O)/C=C/c2ccc(OC)c(OC)c2)cc1OC`, the figure is 6280; as for `CCCC[C@@H](C)[C@@H](OC(=O)C[C@@H](CC(=O)O)C(=O)O)[C@H](C[C@@H](C)C[C@H](O)CCCC[C@@H](O)C[C@H](O)[C@H](C)N)OC(=O)C[C@H](CC(=O)O)C(=O)O`, 6060.
As for `c1cc2cc(N3CCNCC3)ccc2cn1`, the figure is 5630.
With `O=C(NCCN1CCC2(CC1)C(=O)NCN2c1ccccc1)c1ccc2ccccc2c1`, the cell count worked out at 5940.
With `c1cc(N2CCNCC2)c2cc[nH]c2c1` the figure was 5570.
With `CCCCC/C=C\C/C=C\C/C=C\C/C=C\CCCC(=O)NCCS(=O)(=O)O` the figure was 5730; with `COc1ccc2cc(C(C#N)OC(=O)OCC3OC3c3ccccc3)ccc2c1` (centres undefined), 5890.
Molecule `CN1C(=O)[C@]23CC4=CC=C[C@H](O)[C@H]4N2C(=O)[C@@]1(CO)SS3` yielded a cell count of 730.
The molecule `CC1OC(=O)C(C(C)C)NC(=O)C(C(C)C)OC(=O)C(C(C)C)NC(=O)C(C)OC(=O)C(C(C)C)NC(=O)C(C(C)C)OC(=O)C(C(C)C)NC(=O)C(C)OC(=O)C(C(C)C)NC(=O)C(C(C)C)OC(=O)C(C(C)C)NC1=O` (centres undefined) came in with a cell count of 1300.
With `c1cc(N2CCNCC2)c2cnccc2c1` the figure was 5740; with `CCCCC/C=C\C/C=C\C/C=C\C/C=C\CCCC(=O)NCCc1c[nH]c2ccc(O)cc12`, 5630; with `CCCCC/C=C\C/C=C\C/C=C\C/C=C\CCCC(=O)Nc1ccc2c(C)cc(=O)oc2c1`, 5510.
As for `CCCN(CCCN)N(O)N=O`, the figure is 5540.
With `CCCCCCCCCC(=O)OC[C@H](COP(=O)([O-])OCC[N+](C)(C)C)OC(=O)CCCCCCCCC` the figure was 5860.
Take `CCCCCCC(=O)O[C@H]1CC[C@H]2[C@@H]3CC(=O)C4=CC(=O)CC[C@]4(C)[C@H]3CC[C@]12C`: the cell count was found to be 5830.
Molecule `C=C1[C@@H](O)[C@@H]2O[C@@]3(CCC2O[C@@H]1[C@@H](O)C[C@H](C)C1O[C@@]2(CCCCO2)CC[C@H]1C)CC[C@H](/C=C/[C@@H](C)[C@@H]1CC(C)=C[C@@]2(O[C@H](C[C@@](C)(O)C(=O)O)CC[C@H]2O)O1)O3` (some centres undefined) displayed a cell count of 472.
As for `CCCCC/C=C\C/C=C\C/C=C\C/C=C\CCCC(=O)Nc1ccc([N+](=O)[O-])cc1`, the figure is 5630; as for `CCCCC/C=C\C/C=C\C/C=C\C/C=C\CCCC(=O)NCC(O)CC(=O)O` (centres undefined), 5070; as for `CCCCC/C=C\C/C=C\C/C=C\C/C=C\CCCC(=O)NC1CC1`, 5800.
With `CCCCCCCCCCCCCCCC(=O)OC[C@H](COP(=O)([O-])OCC[N+](C)(C)C)OC(=O)CCCC=O` the figure was 5690.
Molecule `CCCCC/C=C\C/C=C\C/C=C\C/C=C\CCCC(=O)NCCF` had a cell count of 5320.
As for `C[C@]12CCC3c4ccc(OC(=O)N(CCCl)CCCl)cc4CCC3C1CC[C@@H]2O` (some centres undefined), the figure is 1700; as for `CN=C(NS(=O)(=O)c1ccc(Cl)cc1)N1CC(c2ccccc2)C(c2ccc(Cl)cc2)=N1` (centres undefined), 6340.
As for `C=C(C)[C@@H]1CCC(C)=C[C@H]1C1=C(O)C(=O)C(CCCCC)=CC1=O`, the figure is 5000; as for `COc1cc(CNC(=O)CCCCCCC(C)C)c(I)cc1O`, 5600; as for `CCCCC/C=C\C/C=C\C/C=C\C/C=C\CCCC(=O)N[C@@H](CO)C(=O)O`, 5540.
With `O[C@H]1[C@H]2[C@H](O)CCCN2C[C@H]1O` the figure was 6260.
`CCCCCCCC/C=C\CCCCCCCC(=O)OC[C@@H](COP(O)(O)=S)OC` came in with a cell count of 5460.
